Test results published in PubChem BioAssay (NCATS).
Inconclusive results are not listed. Where a call stands in place of a potency, no number is given. Unmarked numbers belong to inactive results. Calls of active or inactive are those of the source. Calls come from the whole dose curve; as a rule, active = well fitted curve in the direction sought with a large enough effect; inconclusive = small, poorly fitted or top-dose-only effect, or another doubt; inactive = no such curve, though single readings can be large; an effect the other way counts as inactive or inconclusive.

Experiments:
[1] = P-glycoprotein substrates identified in KB-3-1 adenocarcinoma cell line, qHTS therapeutic library screen (AID 1346986); details: KB-3-1 parental cells viability, CellTiter-Glo, 72 h; series mostly up to 44.5 µM; note: nearly all actives have a fitted effect of over 60% in size
Summary of the method: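 72 h cell-killing screen, 500 cells/well, CellTiter-Glo luminescence. Paired lines KB-3-1/KB-8-5-11; P-gp dependence checked by tariquidar co-treatment and HEK-293 MDR-19 versus empty-vector cells.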

[2] = P-glycoprotein substrates identified in KB-8-5-11 adenocarcinoma cell line, qHTS therapeutic library screen (AID 1346987); details: KB-8-5-11 (P-gp overexpressing) viability, CellTiter-Glo, 72 h; series mostly up to 44.5 µM; note: nearly all actives have a fitted effect of over 65% in size
Summary of the method: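 Luminescence from CellTiter-Glo, read 5 min after addition, quantified survival of KB-8-5-11 (P-gp-overexpressing) cells exposed to compounds for 72 h. AC50 was derived from concentration-response curves.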

SMILES	Potency [1]	Potency [2]	outcome [1]	outcome [2]
OCC(O)C(c1c[nH]c2ccccc12)c1c[nH]c2ccccc12 (stereo not drawn)	inactive	inactive		
C=CC1(C)CC2CCC3C(C)(C(=O)O)CCCC3(C)C2=CC1=O (stereo not drawn)	inactive	inactive		
Cc1occc(=O)c1O[C@@H]1O[C@H](CO[C@@H]2OC[C@](O)(CO)[C@H]2O)[C@@H](O)[C@H](O)[C@H]1O	inactive	inactive		
COC(=O)C[C@@H]1C(C(=O)O)=CO[C@@H](O[C@@H]2O[C@H](CO)[C@@H](O)[C@H](O)[C@H]2O)/C1=C\COC(=O)/C=C/c1ccc(O)c(OC)c1	inactive	inactive		
C/C=C(\C)C(=O)O[C@H]1C=CC(=O)O[C@H]1/C=C/[C@H](O)[C@@H](C)O	inactive	inactive		
C/C=C(\C)C(=O)OC[C@H]1O[C@@H](O[C@H]2[C@@H](O[C@H]3O[C@H](COC(=O)/C(C)=C/C)[C@@H](O)[C@H](O)[C@H]3O[C@@H]3O[C@H](CO)[C@@H](O)[C@H](OC(=O)/C(C)=C/C)[C@H]3O)O[C@H](COC(=O)/C(C)=C/C)[C@@H](O)[C@@H]2O)[C@H](O)[C@@H](O)[C@@H]1O			inactive [at 9.29 µM]	inactive [at 9.29 µM]
O=C(N[C@@H]1CC[C@@H](c2cccc(F)c2F)CN(CC(F)(F)F)C1=O)N1CCC(n2c(=O)[nH]c3ncccc32)CC1	inactive	inactive		
O=C(O[C@@H]1O[C@H](CO)[C@@H](O)[C@H](O)[C@H]1O)c1ccccc1	inactive	inactive		
CCOc1ncc(S(=O)(=O)N2CCN(CC)CC2)cc1-c1nc2c(CC)n(CCOC)nc2c(=O)[nH]1	inactive	inactive		
CC1=CC(=O)CC(C)(C)[C@@]1(O)/C=C/C(C)O[C@@H]1O[C@H](CO)[C@@H](O)[C@H](O)[C@H]1O (stereo partly drawn)	inactive	inactive		
C[C@@H]1O[C@@H](O[C@H]2[C@H](Oc3cc(O)c(C(=O)CCc4ccc(O)cc4)c(O)c3)O[C@H](CO)[C@@H](O)[C@@H]2O)[C@H](O)[C@H](O)[C@H]1O	inactive	inactive		
C=C(CCO[C@@H]1O[C@H](CO)[C@@H](O)[C@H](O)[C@H]1O)C(=O)O	inactive	inactive		
C[C@@H]1C[C@H]2OC(=O)[C@@]3(C)CCC[C@](C)(C23)[C@@]1(O)CCC1=CC(=O)OC1O (stereo partly drawn)	inactive	inactive		
CCOC(=O)CSc1nc2c(sc3ccccc32)c(=O)n1CCCN1CCCC1	inactive	inactive		
NC(N)=NCCC[C@H](NC(=O)c1sccc1NS(=O)(=O)c1cccc2nsnc12)C(=O)O	inactive	inactive		
C=C(C)[C@@H]1CC[C@]2(CO)CC[C@]3(C)[C@H](CC[C@@H]4[C@@]5(C)CC[C@H](O)C(C)(C)[C@@H]5CC[C@]43C)[C@@H]12	inactive	inactive		
C[C@H](/C=C/[C@@]1(O)[C@H](C)CC(=O)CC1(C)C)O[C@@H]1O[C@H](CO[C@@H]2OC[C@@H](O)[C@H](O)[C@H]2O)[C@@H](O)[C@H](O)[C@H]1O	inactive	inactive		
C=C1C(=O)OC[C@H]2C(C(=O)O)=CC3CC(C)(C)C[C@@]132 (stereo partly drawn)	inactive	inactive		
O=C(Cn1c2ccccc2c2nc3n(c(=O)c21)CCS3)N1CCCC1	inactive	inactive		
Cc1ncc([N+](=O)[O-])n1C[C@H](O)CN1CCOCC1	inactive	inactive		
CC1CC2(O)OC(=O)C3=C2C(CCC3)[C@@]12C[C@@H](c1ccoc1)OC2=O (stereo partly drawn)	inactive	inactive		
CC1CCC2C(C)(C)[C@H](O)CC[C@]2(C)C12Cc1c(O)cc3c(c1O2)CN(C(CCC(=O)O)C(=O)O)C3=O (stereo partly drawn)	inactive	inactive		
NC1(c2ccc(NC(=O)c3ccnc(-c4cc(C(=O)O)ccn4)c3)cc2)CC1	inactive	inactive		
C=C(C(=O)OC)[C@]12O[C@@](C)(CC[C@@]3(O)/C(=C\C)C(=O)O[C@]3(C)C[C@@H]1OC(=O)C(CO)CN1CCCC1C(=O)O)CC2=O (stereo partly drawn)	inactive	inactive		
